Some test systems named below: HCT-15 colon; HT29 colon; SNB-75 CNS; SNB-19 CNS; U251 CNS; PC-3 prostate; SK-MEL-5 melanoma; UACC-62 melanoma; LOX IMVI melanoma; SK-MEL-28 melanoma; SK-MEL-2 melanoma; EKVX NSCLC; SN12C renal; UO-31 renal; TK-10 renal; ACHN renal; CAKI-1 renal; A498 renal; CCRF-CEM leukemia; MOLT-4 leukemia.
Assay in all cases: NCI-60 one-dose screen, 48 h (100 = growth as untreated, 0 = no growth, -100 = all killed)
Common to all, as to details: 10 µM unless noted

Compounds without any hit were thinned out: in the full panel of roughly 83,000, 20% have a hit.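 In brief: 96-well plates, 48 h treatment, single concentration, percent growth endpoint.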 Unmarked numbers belong to inactive results. Active and inactive are the calls of the source. Rule for the calls: active = growth percent below 10; inactive = the rest.

As to `COc1ccc(C2C3=C(COC3=O)N(CCO)c3cc4c(cc32)OCO4)cc1OC` (stereo not given), the growth in the assay on HCT-15 colon was 77%; in the assay with HT29 colon it was 39.9%; in the assay on SNB-75 CNS, 71%; with SNB-19 CNS it was 88.1%; in the assay on U251 CNS it was 97.9%; with PC-3 prostate, 58.3%. In addition, the growth is 67.9% in the assay on SK-MEL-5 melanoma; 71.8% in the assay with UACC-62 melanoma; 77.2% with LOX IMVI melanoma; 89% in the assay on SK-MEL-28 melanoma; 93.2% with SK-MEL-2 melanoma; 96.1% with EKVX NSCLC. In addition, the growth is 94.8% with SN12C renal; 95.9% with UO-31 renal; 105% with TK-10 renal; 101% with ACHN renal; 98.4% in the assay on CAKI-1 renal; 79% in the assay with A498 renal. The growth in the assay with CCRF-CEM leukemia was 65.2%; in the assay on MOLT-4 leukemia, 88.5%.

On to `C[C@@H]1NC(=O)[C@H](Cc2ccccc2)N(Cc2cccnc2)C1=O`, for which the growth in the assay on HCT-15 colon is 103%; in the assay with HT29 colon, 102%; in the assay with SNB-75 CNS, 85.1%; in the assay on SNB-19 CNS, 96.1%; in the assay on U251 CNS, 91.1%; in the assay on PC-3 prostate, 94.1%. Besides, the growth in the assay on SK-MEL-5 melanoma was 101%; in the assay with UACC-62 melanoma it was 92.7%; in the assay on LOX IMVI melanoma, 98.5%; with SK-MEL-28 melanoma, 112%; with SK-MEL-2 melanoma, 96.7%; in the assay on EKVX NSCLC, 109%. Besides, the growth in the assay on SN12C renal is 93.6%; in the assay on UO-31 renal, 89%; in the assay with TK-10 renal, 95%; with ACHN renal, 97.3%; with CAKI-1 renal, 90.2%; with A498 renal it was 63.5%. Further, the growth in the assay with CCRF-CEM leukemia is 109%; in the assay with MOLT-4 leukemia it was 101%.

Consider `C=C1C(=O)O[C@H]2[C@H]1CC/C(COC(=O)/C=C\C(=O)NCc1ccc(Cn3c(=O)sn(CCCCl)c3=O)cc1)=C\CC[C@@]1(C)O[C@@H]21`, for which the growth in the assay with HCT-15 colon was 30.8%; in the assay on HT29 colon, 46.9%; with SNB-75 CNS, 88.5%; in the assay with SNB-19 CNS it was 94.8%; in the assay with U251 CNS, 79.6%; with PC-3 prostate, 76.9%. Also, the growth in the assay on SK-MEL-5 melanoma was 102%; with UACC-62 melanoma it was 65.1%; in the assay with LOX IMVI melanoma it was 64.2%; in the assay on SK-MEL-28 melanoma, 100%; in the assay with SK-MEL-2 melanoma, 83.4%; in the assay on EKVX NSCLC it was 94.1%. For the same molecule, the growth with SN12C renal was 64.9%; in the assay with UO-31 renal it was 53.1%; with TK-10 renal, 57.7%; in the assay on ACHN renal, 40.2%; in the assay with CAKI-1 renal it was 51.6%; with A498 renal it was 103%. Moreover, the growth is 1.6% (active) in the assay with CCRF-CEM leukemia and 60.7% in the assay with MOLT-4 leukemia.

As for `c1cc(OCCCCCOc2cccc(-c3nc4ccccc4[nH]3)c2)cc(-c2nc3ccccc3[nH]2)c1`, the growth was 12.3% with HCT-15 colon; 5.53% (active) with HT29 colon; 31.4% with SNB-75 CNS; 22.3% in the assay on SNB-19 CNS; 6.76% (active) in the assay with U251 CNS; -13.1% (active) with PC-3 prostate. Further, the growth with SK-MEL-5 melanoma was -81.5% (active); with UACC-62 melanoma, 8.55% (active); with LOX IMVI melanoma it was -27.8% (active); with SK-MEL-28 melanoma it was 18.7%; in the assay on SK-MEL-2 melanoma, 9.28% (active); with EKVX NSCLC, 2.5% (active). Moreover, the growth in the assay with SN12C renal is 26.4%; in the assay with UO-31 renal it was 3.69% (active); with TK-10 renal, 25.7%; in the assay on ACHN renal, 6.47% (active); in the assay with CAKI-1 renal, 36.4%; in the assay on A498 renal, 9.68% (active). Further, the growth in the assay with CCRF-CEM leukemia is -18.9% (active); with MOLT-4 leukemia it was -13.5% (active).

Consider `C#COc1cccc(Nc2ncnc3cc(NC(=O)[C@H](C)Cl)ccc23)c1`, for which the growth in the assay with HCT-15 colon was 9.91% [6.25 µM] (active); with HT29 colon, 1.38% [6.25 µM] (active); with SNB-75 CNS it was 3.55% [6.25 µM] (active); with SNB-19 CNS, 19.3% [6.25 µM]; in the assay with U251 CNS, 3.14% [6.25 µM] (active); in the assay on PC-3 prostate, 95.3% [6.25 µM]. The growth was 9.1% [6.25 µM] (active) in the assay with SK-MEL-5 melanoma; 22.1% [6.25 µM] in the assay on UACC-62 melanoma; 5.47% [6.25 µM] (active) with LOX IMVI melanoma; 29.4% [6.25 µM] in the assay with SK-MEL-28 melanoma; 9.63% [6.25 µM] (active) with SK-MEL-2 melanoma; 20.3% [6.25 µM] with EKVX NSCLC. Further, the growth with SN12C renal was 10.6% [6.25 µM]; with UO-31 renal, 27.1% [6.25 µM]; in the assay with TK-10 renal it was 9.65% [6.25 µM] (active); in the assay with ACHN renal, 17.1% [6.25 µM]; in the assay on CAKI-1 renal, 26.2% [6.25 µM]; in the assay with A498 renal it was 2.08% [6.25 µM] (active). Further, the growth in the assay on CCRF-CEM leukemia was 102% [6.25 µM]; in the assay on MOLT-4 leukemia, 98.6% [6.25 µM].

For the molecule `c1cc(OCCN2CCCCCC2)ccc1CNc1ccc2nc(CCC3CCCCC3)[nH]c2c1`, the growth is 3.08% (active) with HCT-15 colon; 8.15% (active) in the assay on HT29 colon; 74.2% with SNB-75 CNS; 79.5% in the assay with SNB-19 CNS; 45.2% in the assay on U251 CNS; 50.5% in the assay on PC-3 prostate. In addition, the growth in the assay with SK-MEL-5 melanoma was -86.3% (active); with UACC-62 melanoma, 83.9%; in the assay with LOX IMVI melanoma it was -67.4% (active); in the assay on SK-MEL-28 melanoma it was -8.14% (active); in the assay on SK-MEL-2 melanoma, 75%; in the assay with EKVX NSCLC, 79.8%. The growth in the assay on SN12C renal is 54.7%; with UO-31 renal, 10.8%; in the assay on TK-10 renal, 88.7%; in the assay on ACHN renal, 80.6%; in the assay with CAKI-1 renal, 42.8%; in the assay on A498 renal, 62.5%. In addition, the values for the growth with CCRF-CEM leukemia and with MOLT-4 leukemia were 29.5% and 25.5%, respectively.

For `COc1cc(C=C2C(=O)NC(=S)NC2=O)cc(CN2CCCC2)c1O`, the growth with HCT-15 colon was 105%; in the assay on HT29 colon, 109%; in the assay with SNB-75 CNS, 95.4%; in the assay with SNB-19 CNS, 105%; in the assay with U251 CNS, 96.2%; in the assay on PC-3 prostate, 102%. In addition, the growth with SK-MEL-5 melanoma was 111%; in the assay with UACC-62 melanoma, 99.7%; in the assay on LOX IMVI melanoma, 97.6%; with SK-MEL-28 melanoma, 115%; in the assay on SK-MEL-2 melanoma it was 110%; with EKVX NSCLC, 101%. In addition, the growth in the assay with SN12C renal is 104%; in the assay on UO-31 renal, 87%; in the assay with TK-10 renal, 109%; with ACHN renal it was 111%; in the assay on CAKI-1 renal, 90.5%; in the assay on A498 renal it was 101%. The growth in the assay with CCRF-CEM leukemia was 107%; in the assay with MOLT-4 leukemia, 110%.

For `CC12OC(CC(O)C1O)n1c3ccccc3c3c4c(c5c6ccccc6n2c5c31)C(=O)N(CCN1CCCC1)C4=O` (stereo not given), the growth in the assay with HCT-15 colon is 10.5%; in the assay with HT29 colon, 5.08% (active); in the assay with SNB-75 CNS, 10.2%; in the assay on SNB-19 CNS it was 13.4%; with U251 CNS it was 11.8%; with PC-3 prostate it was 20.8%. Further, the growth with SK-MEL-5 melanoma is 28.9%; in the assay with UACC-62 melanoma it was 19.3%; with LOX IMVI melanoma, -2.77% (active); with SK-MEL-28 melanoma, 63%; with SK-MEL-2 melanoma, 31.9%; in the assay on EKVX NSCLC, 38.4%. For the same molecule, the growth was 14.9% in the assay on SN12C renal; 19.5% with UO-31 renal; 21.2% in the assay with TK-10 renal; -38.1% (active) with ACHN renal; 15.4% in the assay with CAKI-1 renal; 17.8% in the assay on A498 renal. In addition, the growth was 20.3% in the assay on CCRF-CEM leukemia and -3.23% (active) in the assay with MOLT-4 leukemia.

The values above are taken from PubChem BioAssay (NCI).
